Screening results deposited in PubChem BioAssay by several laboratories.
Calb FLC – affects C. albicans growth with fluconazole. hit rate 0.57% among 300,000. C. albicans CaCi-2 (fluconazole-resistant clinical isolate) + fluconazole, Alamar Blue growth, 48 h. growth inhibition, % (no concentration beside the values);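 active = growth inhibition above about 58% in most replicates, limit read from the data, passing the limit was not always enough; inconclusive = exactly half the replicates above a set limit; inactive = most replicates below a set limit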;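 note: all wells also contain fluconazole at 8 µg/ml as a sub-toxic cotreatment; 0% = median of DMSO wells and 100% = median of geldanamycin control wells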
H9c2 protect – myocardial damage modulation in H9c2 cells; AID 588492; hit rate 0.63% among 360,000; H9c2 cardiomyocytes, H2O2 injury protection, ATPLite, 2 h; protection from H2O2 cell death, % at 20 µM;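 active = compounds giving at least 50% protection of heart cells from peroxide-induced death in the single-dose screen, raw or plate-pattern-corrected value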;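 note: 0% = DMSO wells with peroxide and 100% = DMSO wells without peroxide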
Efflux pump inh – inhibitors of Candida antifungal efflux pumps expressed in yeast | hit rate 0.44% among 330,000 | S. cerevisiae Candida pump triplex, Nile Red efflux | inhibition, % at 10 µM;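 active = plate passing quality check with inhibition over a set limit, or well fluorescence over plate mean plus 4 SD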;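 note: Nile Red retained in pooled yeast measured as flow cytometry median fluorescence; 0% = buffer negative control and 100% = Enniatin B positive control; higher means more Nile Red kept so more efflux inhibition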
PHOSPHO1 block – inhibitors of human PHOSPHO1 phosphatase | AID 1565 | hit rate 1.1% among 290,000 | recombinant PHOSPHO1, absorbance phosphatase assay | Q8TCT1 | inhibition, % at 13.3 µM; in the data active = inhibition above about 60%
Target sequence (Q8TCT1 whole entry, looked up): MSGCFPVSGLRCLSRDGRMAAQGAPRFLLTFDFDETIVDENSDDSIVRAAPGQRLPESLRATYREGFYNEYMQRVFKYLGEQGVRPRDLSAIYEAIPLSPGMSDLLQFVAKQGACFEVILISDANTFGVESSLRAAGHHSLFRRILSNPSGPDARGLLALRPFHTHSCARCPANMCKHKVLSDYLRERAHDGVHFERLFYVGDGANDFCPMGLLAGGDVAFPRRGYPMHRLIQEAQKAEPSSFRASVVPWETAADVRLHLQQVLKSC
Cl transport mod – modulators of human KCC2 chloride dependent transport; Q9H2X9; KCC2 cells, thallium flux FluoZin-2 fluorescence; B-score of Tl+ flux slope (higher = more flux/activation; lower = inhibition) at 10 µM; hit rate 2.2% among 190,000;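 active = thallium flux slope and its plate-corrected score both differing from the plate sample mean at a set confidence after two filtering rounds, in either direction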;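 note: slope of fluorescence scaled to starting intensity during 10 to 20 s after thallium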
KCC2 sec1 – KCC2 (human) modulation, secondary assay; AID 1713; hit rate 15% among 3,700; HEK293-KCC2, thallium flux, FluoZin2 fluorescence; hits give high values; normalised thallium flux (F/F0 slope) at 10 µM; shares compounds with Cl transport mod;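 active = thallium flux slope above the same plate's solvent-only control mean plus 3 SD; inconclusive = the two replicate wells disagree; inactive = no significant difference from solvent-only control wells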
KCC2 bumet counter – thallium flux persisting under bumetanide in KCC2 cells, counter-screen secondary assay. shares compounds with Cl transport mod. HEK293-KCC2 + bumetanide/ouabain, thallium flux FluoZin2; hits give high values. normalized thallium flux at 10 µM. hit rate 49% among 3,700. AID 1714;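 active = thallium entry rate above the same plate's blocked-transporter control wells by more than 3 SD; inconclusive = the two repeat wells disagree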;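 note: raw slope of fluorescence over initial fluorescence between 10 and 20 s after thallium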
KCC2 sec2 – confirmation of human KCC2 transport modulators. HEK293-KCC2, thallium flux FluoZin2 fluorescence; actives lie on both sides; F/F0 rise rate, 10–20 s post-thallium. normalized thallium flux at 10 µM. AID 1715. shares compounds with Cl transport mod. hit rate 23% among 3,700;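 active = thallium flux slope more than 3 SD above or below the plate's solvent-only control mean, mostly below; inconclusive = the two repeat wells disagreed; inactive = no significant shift from solvent-only controls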;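 note: raw slope with 0.1% DMSO as baseline and bumetanide as block control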
HEK293 Tl flux – counter-screen for KCC2 modulators: effect in parental HEK293 cells. shares compounds with Cl transport mod. thallium flux FluoZin2, ouabain; baseline-ratio fluorescence slope, 10–20 s after thallium. thallium flux rate (normalised fluorescence) at 10 µM. hit rate 46% among 3,700. AID 1716;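 active = thallium flux rate significantly above the same plate's solvent-only control wells, beyond their mean plus 3 SD; inconclusive = the two replicate wells gave conflicting results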
KCC2 ouabain – modulates human KCC2 on retest with ouabain. shares compounds with Cl transport mod. HEK293-KCC2, thallium flux FluoZin2 fluorescence; bidirectional: low = inhibitor, high = activator. raw Tl+ flux slope (below DMSO = inhibition, above = activation) at 10 µM. hit rate 48% among 3,700. AID 1717;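 active = thallium flux slope beyond 3 SD from same-plate DMSO control mean in most replicates, usually higher, sometimes lower; inconclusive = repeat tests gave conflicting results; inactive = no significant difference from controls in most replicates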;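 note: slope of initial-normalized fluorescence between seconds 10 and 20 after thallium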
HEK293 Tl flux2 – counter-screen for KCC2 modulators: effect in parental HEK293 cells; AID 1718; thallium flux slope at 10 µM; thallium flux FluoZin-2 fluorescence slope; hit rate 33% among 3,700; shares compounds with Cl transport mod;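 active = thallium flux slope above the same plate's solvent-control mean plus 3 SD in both duplicate wells; inconclusive = duplicate wells that disagreed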;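 note: run without ouabain in cells lacking the KCC2 cotransporter; slope of fluorescence scaled to its starting value between 10 and 20 s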
Starred values were filed as active, the others as inactive; ? = inconclusive; / = no result given. This is a sample that favours compounds with a hit; in the whole collection about 3.3% have one here.

SMILES	Calb FLC	H9c2 protect	Efflux pump inh	PHOSPHO1 block	Cl transport mod	KCC2 sec1	KCC2 bumet counter	KCC2 sec2	HEK293 Tl flux	KCC2 ouabain	HEK293 Tl flux2
O=C(CSc1nnc(-c2ccccn2)n1Cc1ccco1)c1ccc(Cl)cc1	19	0	0	80*	/	0.0069	?	0.028	0.006*	0.016	0.01
CCOc1ccccc1N1C(=O)c2ccc(C(=O)Nc3cccnc3)cc2C1=O	9	1	0	26	-4.6*	0.009	0.0069	0.032	0.0076	0.023	0.011
Cc1c(NC(=O)CN2CCN(c3ccccc3)CC2)c(=O)n(-c2ccccc2)n1C	4	-17	0	46	0.21	/	/	/	/	/	/
O=C(CCNS(=O)(=O)c1ccccc1C(F)(F)F)NCCCc1ccccc1	/	-1	0	/	/	/	/	/	/	/	/
CC1(C(=O)NS(=O)(=O)C2CC2)CCN(C(=O)c2c(F)cccc2F)C1 (centres undefined)	/	-1	/	/	/	/	/	/	/	/	/
CC1CC(=O)Nc2ccccc2N1 (centres undefined)	/	1	/	/	/	/	/	/	/	/	/
COc1cccc(NC(=O)CSCc2nc3sc(C)c(C)c3c(=O)[nH]2)c1	/	6	/	/	/	/	/	/	/	/	/
CC(C)n1c(=S)[nH]c2cc(Cl)ccc21	2	-7	0	12	28*	0.016*	0.09*	0.04	0.03*	0.039*	0.015*
O=C(CSc1nnc(C2CC2)n1Cc1ccccc1)c1cc2ccccc2o1	5	-5	0	97*	-3.8*	0.0066	?	0.024*	0.0069	?	0.0094
CCOC(=O)c1sc2nc(Cc3ccc(Cl)cc3)[nH]c(=S)c2c1C	-6	4	0	6	79*	0.025*	0.12*	0.038*	0.052*	0.076*	0.026*
O=C(O)c1cc([N+](=O)[O-])ccc1NCc1ccccc1Cl	36	1	0	-16	-4.5*	?	0.0056*	0.022*	?	0.011*	0.0099
CC(C)(C)C1CCC(=NNC(=S)Nc2cccnc2)CC1 (centres undefined)	14	4	0	-71	6.8*	0.0069	0.013*	0.032	0.014*	?	0.013*
O=C(NCc1nnc(SCC(=O)N2CCN(c3ccccc3)CC2)o1)c1c(F)cccc1Cl	1	4	0	28	/	/	/	/	/	/	/
C/C(Cl)=C\Cn1c(O)c(N=NC(N)=S)c2ccccc21	-17	18	0	30	42*	?	0.06*	0.062*	0.047*	0.058*	0.045*
COc1cc(C(=O)NNC(=S)NC(=O)c2ccc(Cl)cc2)cc(OC)c1OC	-5	32	0	69*	13*	0.017*	0.028*	0.038	0.017*	0.033*	0.012*
Nc1nc2c(ncn2[C@@H]2O[C@H](CNCc3ccccc3)[C@@H](O)[C@H]2O)c(=O)[nH]1	/	0	/	/	/	/	/	/	/	/	/
Nc1ncnc2nc(SCC(=O)Nc3ccccc3F)[nH]c12	-6	2	0	37	/	/	/	/	/	/	/
S=c1[nH]nc(C2CCCCC2)n1/N=C/c1cccs1	-4	2	0	6	6.1*	0.013*	0.065*	0.033	0.023*	?	?
CN[C@H]1C[C@H]2c3[nH]c4ccccc4c3CCN2C(=O)[C@H]1[C@H](C)O	/	13	/	/	/	/	/	/	/	/	/
O=C(Cc1ccccc1)Nc1ccc(F)cc1	-16	-5	0	24	0.39	/	/	/	/	/	/
Cc1noc(C)c1COc1ccccc1C(=O)N1CCN(c2cccc(Cl)c2)CC1	/	2	0	/	/	/	/	/	/	/	/
COC(=O)c1cc2occc2n1Cc1c(F)cccc1Cl	/	/	/	38	-0.83	/	/	/	/	/	/
CC(=O)c1cccc(NC(=O)C(C)OC(=O)C2=NNC(=O)CC2)c1 (centres undefined)	/	5	0	/	/	/	/	/	/	/	/
O=C(Nc1nc(-c2ccccn2)cs1)c1cc(Cl)ccc1[N+](=O)[O-]	-2	46	0	-98	6.8*	0.014*	0.037*	0.039	0.018*	0.038*	0.015*
O=C(O)/C(=C\c1ccc(-c2ccc(F)cc2)o1)c1ccccc1	/	5	/	13	-7*	0.0073	0.008*	0.031	0.0074	0.016*	0.01
SMILES	Calb FLC	H9c2 protect	Efflux pump inh	PHOSPHO1 block	Cl transport mod	KCC2 sec1	KCC2 bumet counter	KCC2 sec2	HEK293 Tl flux	KCC2 ouabain	HEK293 Tl flux2
COc1cc(OC)c(NC(=O)C(=O)CC(=O)c2ccc(C)cc2C)cc1Cl	13	-1	0	-1	16*	0.01	0.046*	0.031	0.019*	0.027	0.012*
COc1ccc(C)cc1NC(=O)CN(c1ccccc1F)S(C)(=O)=O	13	5	0	24	/	0.0081	0.0058	0.03	0.007	0.02	0.009
Clc1ccc(-c2c[n+](Cc3ccc(Cl)cc3Cl)c3n2CCCCC3)cc1	1	-11	0	24	/	/	/	/	/	/	/
COc1ccc(N2C(=S)N=C(Nc3ccccc3)C23CCCCC3)cc1	3	-6	0	11	23*	?	0.026*	0.033	0.014*	0.029*	0.012*
CCCCN(C)CCC(=O)Nc1ccc2c(c1)CCC2	9	-4	0	37	6.1*	0.0067	?	0.031	0.008	0.018	0.011
COc1ccc(C2=NOC(Cn3nc(C(=O)NCC4CC4)cc3-c3ccccc3)C2)cc1 (centres undefined)	13	6	0	/	/	/	/	/	/	/	/
CCC(C)n1c(=S)[nH]c2ccccc2c1=O (centres undefined)	-29	3	0	17	101*	0.042*	0.14*	0.055*	0.13*	0.11*	0.039*
CCOC(=O)Cc1nnc(NC(=O)C(CC)Sc2nc(C)cc(=O)[nH]2)s1 (centres undefined)	-2	-20	0	-6	-0.95	/	/	/	/	/	/
CC1=CC2=NC(=O)/C(=C/c3coc4ccc(Cl)cc4c3=O)C(=N)N2O1	2	-9	0	3	-9.5*	0.004*	-0.0043*	0.015*	0.00044*	0.0026*	0.0026*
CC(=O)Nc1ccc(C(=O)N2CCCC2)cc1	-3	-20	0	27	-4.5*	0.0061	0.0047	0.03	0.0081	0.019	0.011
CC(C)(C)C1CCC(=NNC(=O)CN(c2ccccc2)S(C)(=O)=O)CC1 (centres undefined)	12	4	0	-9	0.93	/	/	/	/	/	/
CCCN1CCN(C(=O)Nc2ccc(C(=O)OCC)cc2)CC1	19	-5	0	-7	0.88	/	/	/	/	/	/
